In PubChem BioAssay (EPA / NIEHS):
Activity calls are given as the source filed them. The calls were made as follows: active = hit-call score of the fitted dose curve at least 0.9, where 1 is the maximum; inactive = score below 0.9.

Tests used:
Conditions in all cases: mRNA level, 48 h; actives raise or lower the signal
[1] = read-out: Glutamate-cysteine ligase catalytic (GCLC), GCLC (gene 2729); test: LTEA_HepaRG_GCLC: Life Technologies and Expression Analysis (LTEA) Assay for Glutamate-cysteine ligase catalytic (GCLC) using HepaRG (AID 2283498)
Procedure, shortened: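 Differentiated HepaRG cells exposed 48 h in serum-free induction medium, eight-point half-log series topping at 100 uM in 0.5% DMSO, duplicates. GCLC mRNA by qRT-PCR normalized to ACTB, GAPDH and POLR2A, fitted bidirectionally versus DMSO.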

[2] = read-out: Glutamate-cysteine ligase regulatory (GCLM), GCLM (gene 2730); test: LTEA_HepaRG_GCLM: Life Technologies and Expression Analysis (LTEA) Assay for Glutamate-cysteine ligase regulatory (GCLM) using HepaRG (AID 2283500)
Procedure, shortened: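 Differentiated human HepaRG cells exposed 48 h in serum-free induction medium to 8-point half-log concentrations (top 100 uM, 0.5% DMSO), in duplicate. GCLM mRNA quantified by qRT-PCR, normalized to ACTB, GAPDH, POLR2A; bidirectional fitting versus DMSO.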

[3] = read-out: Glutathione S-transferase M3 (GSTM3), GSTM3 (gene 2947); test: LTEA_HepaRG_GSTM3: Life Technologies and Expression Analysis (LTEA) Assay for Glutathione S-transferase M3 (GSTM3) using HepaRG (AID 2283501)
Procedure, shortened: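 GSTM3 transcript levels came from Fluidigm TaqMan qRT-PCR normalized to three housekeeping genes, fitted in both directions against DMSO. HepaRG cultures received chemicals for 48 h in serum-free induction medium (0.5% DMSO), 8 half-log concentrations up to 100 uM, duplicate.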

[4] = read-out: Heat shock 70 kDa protein 1 (HSPA1A), gene 3303; test: LTEA_HepaRG_HSPA1A: Life Technologies and Expression Analysis (LTEA) Assay for Heat shock 70 kDa protein 1 (HSPA1A) using HepaRG (AID 2283502)
Procedure, shortened: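 Differentiated human HepaRG cells in serum-free induction medium were exposed in duplicate for 48 h to eight concentrations (top 100 uM, half-log steps, 0.5% DMSO). HSPA1A mRNA was quantified by qRT-PCR, normalized to ACTB, GAPDH and POLR2A, and fitted bidirectionally against DMSO.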

[5] = read-out: Hypoxia-inducible factor 1-alpha (Homo sapiens) (UniProt Q16665); test: LTEA_HepaRG_HIF1A: Life Technologies and Expression Analysis (LTEA) Assay for Hypoxia-inducible factor 1 (HIF1A) Trancription factor using HepaRG (AID 2283503)
Procedure, shortened: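 HepaRG, 48 h exposure, 8-pt half-log series from 100 uM, 0.5% DMSO vehicle, duplicates. Readout: HIF1A transcript by qRT-PCR (Fluidigm array), housekeeping-normalised. Bidirectional curve fit vs DMSO baseline.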

[6] = read-out: 3-Hydroxy-3-Methylglutaryl-CoA Synthase 2 (HMGCS2), HMGCS2 (gene 3158); test: LTEA_HepaRG_HMGCS2: Life Technologies and Expression Analysis (LTEA) Assay for 3-Hydroxy-3-Methylglutaryl-CoA Synthase 2 (HMGCS2) using HepaRG (AID 2283504)
Procedure, shortened: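 Readout is HMGCS2 transcript by qRT-PCR, housekeeping-normalised (ACTB/GAPDH/POLR2A) and fitted bidirectionally against 0.5% DMSO. Differentiated HepaRG cells received chemicals 48 h, duplicate wells, eight half-log concentrations topping at 100 uM.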

[7] = read-out: Insulin Like Growth Factor 1 (IGF1), IGF1 (gene 3479); test: LTEA_HepaRG_IGF1: Life Technologies and Expression Analysis (LTEA) Assay for Insulin Like Growth Factor 1 (IGF1) using HepaRG (AID 2283506)
Procedure, shortened: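 Differentiated human HepaRG cells were dosed for 48 h in serum-free induction medium with 0.5% DMSO, eight half-log concentrations up to 100 uM, in duplicate. IGF1 mRNA was quantified by qRT-PCR normalized to ACTB, GAPDH, POLR2A; bidirectional fitting versus DMSO.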

[8] = read-out: Intercellular Adhesion Molecule 1 (ICAM1), ICAM1 (gene 3383); test: LTEA_HepaRG_ICAM1: Life Technologies and Expression Analysis (LTEA) Assay for Intercellular Adhesion Molecule 1 (ICAM1) using HepaRG (AID 2283507)
Procedure, shortened: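 ICAM1 transcript levels measured by qRT-PCR, normalized to three housekeeping genes (ACTB, GAPDH, POLR2A), after 48 h chemical exposure of HepaRG cells. Duplicate eight-point half-log series from 100 uM in 0.5% DMSO; gain or loss fitted against vehicle.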

[9] = read-out: Insulin-like growth factor-binding protein 1 (IGFBP1), IGFBP1 (gene 3484); test: LTEA_HepaRG_IGFBP1: Life Technologies and Expression Analysis (LTEA) Assay for Insulin-like growth factor-binding protein 1 (IGFBP1) using HepaRG (AID 2283508)
Procedure, shortened: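 Read-out is qRT-PCR transcript level normalized to three housekeeping genes, fitted in both directions against 0.5% DMSO. Differentiated HepaRG cells received eight half-log concentrations (top 100 uM) in duplicate for 48 h in serum-free induction medium.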

[10] = read-out: Interleukin 6 (IL6), IL6 (gene 3569); test: LTEA_HepaRG_IL6: Life Technologies and Expression Analysis (LTEA) Assay for Interleukin 6 (IL6) using HepaRG (AID 2283509)
Procedure, shortened: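 HepaRG cells exposed in duplicate for 48 h to eight half-log concentrations, top 100 uM, in 0.5% DMSO serum-free induction medium. mRNA measured by qRT-PCR, normalized to ACTB, GAPDH and POLR2A. Bidirectional fit versus DMSO.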

[11] = read-out: Interleukin 6 Receptor (IL6R), IL6R (gene 3570); test: LTEA_HepaRG_IL6R: Life Technologies and Expression Analysis (LTEA) Assay for Interleukin 6 Receptor (IL6R) using HepaRG (AID 2283510)
Procedure, shortened: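 Differentiated human HepaRG cells, plated 48 h then switched to serum-free induction medium, were dosed in duplicate for 48 h at eight half-log concentrations up to 100 uM in 0.5% DMSO. IL6R mRNA quantified by qRT-PCR, normalized to ACTB/GAPDH/POLR2A; bidirectional fit versus DMSO.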

[12] = read-out: Keratin 19 (KRT19), KRT19 (gene 3880); test: LTEA_HepaRG_KRT19: Life Technologies and Expression Analysis (LTEA) Assay for Keratin 19 (KRT19) using HepaRG (AID 2283512)
Procedure, shortened: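 KRT19 transcript measured by TaqMan qRT-PCR, referenced to three housekeeping genes, after HepaRG cells received test chemicals for 48 h. Eight half-log concentrations, top 100 uM, 0.5% DMSO vehicle; increases and decreases both fitted.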

[13] = read-out: JUN Transcription Factor, JUN (gene 3725); test: LTEA_HepaRG_JUN: Life Technologies and Expression Analysis (LTEA) Assay for JUN Transcription Factor using HepaRG (AID 2283513)
Procedure, shortened: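 Differentiated HepaRG cells were exposed to chemicals for 48 h in serum-free induction medium, 8 concentrations from 100 uM in half-log steps, 0.5% DMSO vehicle, in duplicate. JUN mRNA was quantified by TaqMan qRT-PCR, normalized to ACTB, GAPDH, POLR2A.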

[14] = read-out: Lipase C (LIPC), LIPC (gene 3990); test: LTEA_HepaRG_LIPC: Life Technologies and Expression Analysis (LTEA) Assay for Lipase C (LIPC) using HepaRG (AID 2283514)
Procedure, shortened: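 HepaRG cells, 48 h after plating, treated in duplicate for 48 h in serum-free induction medium over 8 half-log concentrations from 100 uM, 0.5% DMSO. LIPC mRNA by TaqMan qRT-PCR normalized to ACTB/GAPDH/POLR2A; bidirectional fit versus DMSO.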

[15] = read-out: Lipoprotein lipase (LPL), LPL (gene 4023); test: LTEA_HepaRG_LPL: Life Technologies and Expression Analysis (LTEA) Assay for Lipoprotein lipase (LPL) using HepaRG (AID 2283515)
Procedure, shortened: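 Differentiated HepaRG cells, plated 48 h, then exposed 48 h in serum-free induction medium to 8 concentrations (top 100 uM, half-log steps) in 0.5% DMSO, duplicate. LPL mRNA measured by qRT-PCR, normalized to ACTB, GAPDH and POLR2A.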

HGF (gene 3082) = test: LTEA_HepaRG_HGF: Life Technologies and Expression Analysis (LTEA) Assay for Hepatocyte Growth Facto (HGF) using HepaRG (AID 2283505)
Procedure, shortened: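 HGF transcript was quantified by TaqMan qRT-PCR against three housekeeping genes after 48 h treatment of HepaRG cells. Exposure ran in duplicate over eight half-log steps topping at 100 uM in 0.5% DMSO vehicle.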

[16] = read-out: Potassium channel subfamily K member 1 (KCNK1), KCNK1 (gene 3775); test: LTEA_HepaRG_KCNK1: Life Technologies and Expression Analysis (LTEA) Assay for Potassium channel subfamily K member 1 (KCNK1) using HepaRG (AID 2283511)
Procedure, shortened: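 Differentiated HepaRG cells, 48 h exposure in serum-free induction medium with 0.5% DMSO; 8 concentrations, half-log from 100 uM, duplicate. KCNK1 mRNA by qRT-PCR, normalized to ACTB, GAPDH, POLR2A; bidirectional fit vs DMSO.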

[17] = read-out: MicroRNA 122 (MIR122), gene 406906; test: LTEA_HepaRG_MIR122: Life Technologies and Expression Analysis (LTEA) Assay for MicroRNA 122 (MIR122) using HepaRG (AID 2283516); also: the transcript read is the microRNA miR-122
Procedure, shortened: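 Differentiated human HepaRG cells were exposed 48 h in serum-free induction medium to eight half-log concentrations (top 100 uM, 0.5% DMSO). Transcript level was measured by TaqMan qRT-PCR, normalized to ACTB, GAPDH and POLR2A, and fitted bidirectionally versus DMSO.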

[18] = read-out: growth arrest and DNA damage 45 (GADD45G), GADD45G (gene 10912); test: LTEA_HepaRG_GADD45G: Life Technologies and Expression Analysis (LTEA) Assay for growth arrest and DNA damage 45 (GADD45G) using HepaRG (AID 2283499)
Procedure, shortened: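 GADD45G transcript level by qRT-PCR (housekeeping-normalized: ACTB, GAPDH, POLR2A) after 48 h chemical treatment of a single HepaRG lot in serum-free induction medium; eight-point half-log series up to 100 uM in 0.5% DMSO, duplicates, up- or down-regulation scored.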

Measured: AC50

Sequence of Hypoxia-inducible factor 1-alpha (Homo sapiens) (Q16665 whole entry, looked up): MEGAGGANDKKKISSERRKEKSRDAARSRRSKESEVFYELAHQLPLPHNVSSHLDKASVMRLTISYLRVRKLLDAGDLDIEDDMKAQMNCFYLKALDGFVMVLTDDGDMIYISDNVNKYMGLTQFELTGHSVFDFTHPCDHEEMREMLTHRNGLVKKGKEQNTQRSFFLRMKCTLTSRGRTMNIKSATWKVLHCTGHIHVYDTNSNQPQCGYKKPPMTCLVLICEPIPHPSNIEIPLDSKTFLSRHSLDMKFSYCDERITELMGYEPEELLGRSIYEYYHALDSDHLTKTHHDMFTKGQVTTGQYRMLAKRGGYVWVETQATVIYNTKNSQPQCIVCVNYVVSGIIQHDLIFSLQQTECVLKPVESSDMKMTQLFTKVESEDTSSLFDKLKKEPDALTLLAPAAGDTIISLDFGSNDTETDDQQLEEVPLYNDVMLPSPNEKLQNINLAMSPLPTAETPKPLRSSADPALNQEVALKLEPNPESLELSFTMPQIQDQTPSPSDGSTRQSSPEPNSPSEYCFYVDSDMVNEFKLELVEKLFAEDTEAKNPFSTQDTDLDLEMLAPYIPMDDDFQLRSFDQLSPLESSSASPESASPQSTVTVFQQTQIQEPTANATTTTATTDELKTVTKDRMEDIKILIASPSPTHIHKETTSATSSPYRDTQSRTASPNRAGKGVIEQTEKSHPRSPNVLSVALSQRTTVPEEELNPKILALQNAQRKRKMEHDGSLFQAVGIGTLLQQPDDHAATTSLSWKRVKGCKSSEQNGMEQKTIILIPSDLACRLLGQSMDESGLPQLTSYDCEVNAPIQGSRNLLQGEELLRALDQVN

CNCc1cc(F)ccc1Oc1ccc(Cl)c(Cl)c1
active: [4] 78.4 µM | [6] 88.6 µM | [7] 89.4 µM | [8] 79.2 µM | [9] 73.5 µM | [10] 95.4 µM | [13] 80.5 µM
not listed: HGF (gene 3082) | [16] | [17] | [18]
inactive: all other assays above

FC(F)(F)C(F)(F)C(F)(F)C(F)(F)C(F)(F)C(F)(F)CCI
not listed: [18]
inactive: all other assays above

CCCCC(CC)COC(=O)CC(C(=O)OCC(CC)CCCC)S(=O)(=O)O (stereo not drawn)
active: [1] 94.6 µM | [2] 79.7 µM | [4] 38.1 µM | [6] 79.6 µM | [9] 90.7 µM | [10] 91.4 µM | [13] 77.6 µM | [15] 82.1 µM
not listed: HGF (gene 3082) | [18]
inactive: all other assays above

NCCO
not listed: HGF (gene 3082) | [17]
inactive: all other assays above

Cc1ccc(C)c(C)c1
not listed: HGF (gene 3082) | [17] | [18]
inactive: all other assays above

Cc1ccc2ncccc2c1
not listed: [18]
inactive: all other assays above

Cc1ccccc1Cl
not listed: HGF (gene 3082) | [18]
inactive: all other assays above

C[C@]12C=CC(=O)C=C1CC[C@@H]1[C@@H]2C(=O)C[C@@]2(C)[C@H]1CC[C@]2(O)C(=O)CO
not listed: [13] | HGF (gene 3082) | [17] | [18]
inactive: all other assays above

O=c1c(O)c(-c2ccc(O)c(O)c2)oc2cc(O)cc(O)c12
active: [14] 80.5 µM
not listed: [5] | [7] | [16] | [17]
inactive: all other assays above

O=C(O)CCCCC(=O)O
not listed: HGF (gene 3082) | [18]
inactive: all other assays above

CCCCCCCC=O
active: [12] 1.32 µM
not listed: [17] | [18]
inactive: all other assays above

CCOC(=O)CCC(=O)OCC
active: [3] 83.4 µM | [4] 88.6 µM | [15] 85 µM
not listed: [17] | [18]
inactive: all other assays above

CC1(C)NC(=O)NC1=O
not listed: HGF (gene 3082)
inactive: all other assays above

CCOc1ccc2c(c1)C(C)=CC(C)(C)N2
active: [6] 20 µM | [7] 12.7 µM | [9] 50 µM | [11] 76.9 µM | [15] 50 µM
not listed: [5] | HGF (gene 3082) | [17]
inactive: all other assays above
